Measured values published in the supplement of paper PMC7366291.
Where a name gives a salt, the structure may show the parent alone. ± gives the standard deviation of the averaged measurements.

The molecules below were run on Danio rerio Tg(wt1b:EGFP) embryo, pronephros (assay: pronephric angle neck segment to proximal convoluted tubule (mean of left and right), fold change vs DMSO control; higher = larger pronephric angle). Settings: 25 µM; exposure: 24-48 hpf.
Procedure, shortened: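 Dechorionated Tg(wt1b:EGFP) zebrafish embryos were exposed to 25 μM compound in 0.5% DMSO, HEPES-buffered E3 with 0.003% PTU, from 24 to 48 hpf at 28.5°C. Pronephroi were imaged dorsally in agarose-filled 96-well plates (470 nm, 10 z-slices). On maximum projections, 16 reference points were set manually in Fiji and a macro computed distances and angles. Values more than 2 SD from the feature mean were excluded. Each feature is a fold change relative to the mean of same-day DMSO controls.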
In the case of Cc1ncc([N+](=O)[O-])n1CCO [Metronidazole], the “pronephric angle neck segment” value is reported as 0.884 ± 0.061. In the case of CC(C)NCC(O)COc1ccc(COCCOC(C)C)cc1 (configuration not stated) [Bisoprolol fumarate], the “pronephric angle neck segment” value is reported as 0.999 ± 0.083. In the case of NC(CO)C(=O)NNCc1ccc(O)c(O)c1O (configuration not stated) [Benserazide hydrochloride], the “pronephric angle neck segment” value is reported as 1.05 ± 0.039. CCN1CCC[C@H]1CNC(=O)c1c(OC)ccc(Br)c1OC [Remoxipride Hydrochloride] was tested, and the “pronephric angle neck segment” value was 0.976 ± 0.032. COc1ccccc1Oc1c(NS(=O)(=O)c2ccc(C(C)(C)C)cc2)nc(-c2ncccn2)nc1OCCO [Bosentan] was tested, and the “pronephric angle neck segment” value was 1.03 ± 0.029. In the case of CCCCC(CC)CN1CN(CC(CC)CCCC)CC(C)(N)C1 (configuration not stated) [Hexetidine], the “pronephric angle neck segment” value is reported as 0.9331 ± 0.005. C#C[C@]1(O)CC[C@H]2[C@@H]3[C@H](C)CC4=C(CCC(=O)C4)[C@H]3CC[C@@]21C [Tibolone] was tested, and the “pronephric angle neck segment” value was 0.924 ± 0.078. With CC(=O)[C@@]1(O)CC[C@H]2[C@@H]3C[C@H](C)C4=CC(=O)C=C[C@]4(C)[C@@]3(F)[C@@H](O)C[C@@]21C [Fluorometholone] the “pronephric angle neck segment” value was 0.997 ± 0.035. For O=C(O)COCCN1CCN(C(c2ccccc2)c2ccc(Cl)cc2)CC1 (configuration not stated) [Cetirizine dihydrochloride], the “pronephric angle neck segment” value was 1.03 ± 0.011. For CN(C)c1ccc(O)c2c1C[C@H]1C[C@H]3[C@H](N(C)C)C(O)=C(C(N)=O)C(=O)[C@@]3(O)C(O)=C1C2=O [Minocycline hydrochloride], the “pronephric angle neck segment” value was 0.92712 ± 6.2e-05. In the case of CC(=O)OC(C)C[N+](C)(C)C (configuration not stated) [Methacholine chloride], the “pronephric angle neck segment” value is reported as 0.972 ± 0.011. For CNCCC=C1c2ccccc2CCc2ccccc21 [Nortriptyline hydrochloride], the “pronephric angle neck segment” value was 1.03 ± 0.011. For Cc1ccc2c(c1)c1c3n2CCNC3CCC1 (configuration not stated) [Pirlindole mesylate], the “pronephric angle neck segment” value was 0.95 ± 0.0043. CC(C)CC(=O)N[C@H](C(=O)N[C@H](C(=O)N[C@@H](CC(C)C)[C@@H](O)CC(=O)N[C@@H](C)C(=O)N[C@@H](CC(C)C)[C@@H](O)CC(=O)O)C(C)C)C(C)C [Pepstatin A] was tested, and the “pronephric angle neck segment” value was 1.01 ± 0.041. CC(C)(C)C(=O)OCOC(=O)[C@@H]1N2C(=O)[C@@H](NC(=O)[C@H](N)c3ccccc3)[C@H]2SC1(C)C [Pivampicillin] was tested, and the “pronephric angle neck segment” value was 0.9619 ± 0.0073. In the case of CCc1ccc(CCOc2ccc(CC3SC(=O)NC3=O)cc2)nc1 (configuration not stated) [Pioglitazone], the “pronephric angle neck segment” value is reported as 1.03 ± 0.018. With CN(Cc1ccc(C(C)(C)C)cc1)Cc1cccc2ccccc12 [Butenafine Hydrochloride] the “pronephric angle neck segment” value was 1.05 ± 0.12. For CC(C(=O)O)c1ccc(N2Cc3ccccc3C2=O)cc1 (configuration not stated) [Indoprofen], the “pronephric angle neck segment” value was 1.3 ± 0.1. In the case of CN1CCC(=C2c3ccccc3CCc3cccnc32)CC1 [Azatadine maleate], the “pronephric angle neck segment” value is reported as 0.99 ± 0.037. C=C1c2cccc(O)c2C(=O)C2=C(O)[C@]3(O)C(=O)C(C(N)=O)=C(O)[C@@H](N(C)C)[C@@H]3[C@@H](O)[C@H]12 [Methacycline hydrochloride] was tested, and the “pronephric angle neck segment” value was 0.984 ± 0.018. In the case of COC(=O)C1=C(C)NC(C)=C(C(=O)OC(C)C)C1c1cccc2nonc12 (configuration not stated) [Isradipine], the “pronephric angle neck segment” value is reported as 1.007 ± 0.0069. CNCCCC12CCC(c3ccccc31)c1ccccc12 [Maprotiline hydrochloride] was tested, and the “pronephric angle neck segment” value was 1.1 ± 0.058. CC1(C)S[C@@H]2[C@H](NC(=O)[C@H](NC(=O)N3CCNC3=O)c3ccccc3)C(=O)N2[C@H]1C(=O)O [Azlocillin sodium salt] was tested, and the “pronephric angle neck segment” value was 0.928 ± 0.015. In the case of NC(=O)NC1NC(=O)NC1=O (configuration not stated) [Allantoin], the “pronephric angle neck segment” value is reported as 0.981 ± 0.024. For Cc1[nH]cnc1CN1CCc2c(c3ccccc3n2C)C1=O [Alosetron hydrochloride], the “pronephric angle neck segment” value was 0.977 ± 0.015. CN[C@@H]1[C@@H](O[C@H]2O[C@H](CO)[C@@H](N)[C@H](O)[C@H]2O)OC2C[C@@H](N)[C@@H](O[C@H]3[C@H](O)[C@@H](O)[C@H](N)C[C@@H]3N)OC2[C@@H]1O (some centres not stated) [Apramycin] was tested, and the “pronephric angle neck segment” value was 0.9506 ± 0.0069. For CN1CCc2cccc3c2[C@H]1Cc1ccc(O)c(O)c1-3 [R(-) Apomorphine hydrochloride hemihydrate], the “pronephric angle neck segment” value was 0.933 ± 0.042.
